Source: PubChem
Hits are enriched below; roughly 6.8% of the tested compounds scored in any of these assays.
MK inhibit – inhibitors of Streptococcus pneumoniae mevalonate kinase | hit rate 0.48% among 65,000 | purified MK, PK/LDH-coupled NADH absorbance 340 nm | inhibition, % at 10 µM;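 active = ranked among the strongest by inhibition in the single 10 µM screen, a fixed top-ranked set picked for dose follow-up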
PMK inhibit – S. pneumoniae PMK inhibition; inhibition, % at 10 µM; hit rate 0.49% among 65,000; AID 539; purified PMK, PK/LDH-coupled NADH absorbance 340 nm;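 active = top-ranked compounds by inhibition in the single 10 µM screen, taking a fixed number of the strongest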;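 note: 0% = full reaction with DMSO carrier and 100% = background rate without enzyme reaction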
Autofluor 339 – intrinsic fluorescence of library compounds, ex339/em460 – biochemical, MLSMR library, data from DPM-DC assay, artefact control, profiling panel; hit rate 5.5% among 65,000; fluorescence fold increase at 10 µM; compound autofluorescence, ex339/em460 nm, NADH buffer; active compounds read high; 1 = no-compound wells, NADH background;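 active = at 10 µM, mean starting fluorescence two-fold or more over control wells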;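 note: signal is the first read of a kinetic run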
NADH coupling – blocks coupling enzymes of NAD/NADH assays | coupled PK/LDH NADH assays, four targets | IC50, µM (series often up to 10 µM), without a hit: at the top dose inhibition | hit rate 0.02% among 65,000;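 active = single-dose screening hits from any of four coupled enzyme assays that gave an IC50 when retested across doses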;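 note: the DPM-DC format reads NADH fluorescence rather than 340 nm absorbance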
DPM-DC inhibit – blocks S. pneumoniae diphosphomevalonate decarboxylase | purified DPM-DC, PK/LDH coupled NADH fluorescence | calls only at 10 µM | hit rate 0.49% among 65,000;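 active = the 320 compounds with the highest percent inhibition in the single-dose primary screen, excluding strongly autofluorescent ones, cut at about 32% in these data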;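 note: kinetic rate of NADH fluorescence loss reporting ADP formed by the decarboxylase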
A340 absorber – compound absorbs light at 340 nm; compound absorbance at 340 nm, fold over control; 65,000 tested, under 10 active; fold change at 10 µM; AID 708;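 active = at 10 µM dose, initial 340 nm absorbance at least 2 fold that of control wells; inactive = change under 2 fold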;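 note: initial absorbance extrapolated from kinetic A340 decline of NADH oxidation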
The depositor's hits bear a star; i = inactive; . = no result shown; + = active, no number; [ ] = remark or other dose.

SMILES | MK inhibit | PMK inhibit | Autofluor 339 | NADH coupling | DPM-DC inhibit | A340 absorber
COc1ccc(CC(=O)Nc2c3c(nn2-c2cccc(C)c2C)CS(=O)C3)cc1OC (stereo not drawn) | 5 | 13 | 1.1 | 6% | i | 0.99
CC1(C)CN=C(N2CCN(C3=NCC(C)(C)S3)CC2)S1 | 7 | 1 | 1.1 | 3% | i | 1
Cc1ccc(NC2c3ncccc3C(=O)N2c2ccccc2C)cc1C (stereo not drawn) | 83* | 23 | 1.2 | 35% | i | 1.1
CCCc1nc2oc3c(NCC4CCCO4)ncnc3c2c2c1COC(C)(C)C2 (stereo not drawn) | 7 | 3 | 3.2* | 11% | i | 1
CC(=O)Nc1nc2ccccc2n1CCN1CCOCC1 | 9 | 7 | 1.1 | 9% | i | 1
COc1cccc(C(=O)Nc2ccc(NC(=O)C(C)C)nc2)c1 | 11 | 2 | 1.2 | 16% | + | 1
COc1ccccc1N1C(=O)c2ccccc2NC1c1ccncc1 (stereo not drawn) | 12 | 0 | 2.1* | 3% | . | 1
CCOC(=O)c1c(-c2ccccc2)[nH]c2ccc(O)cc12 | 9 | 1 | 3.7* | 5% | . | 1.1
CCOC(=O)Cc1c(C)nc2c(-c3ccc(Cl)cc3)c[nH]n2c1=O | 5 | 8 | 2.1* | 7% | . | 1.1
Cc1cc(C(=O)NCc2ccccc2Br)no1 | 1 | 5 | 1.1 | 2% | i | 1
CCOc1cc2[nH]c(=O)n(Cc3cccc(OC)c3)c(=O)c2cc1OCC | 7 | 5 | 2* | 4% | i | 1
COc1ccc(C2NC(=O)NC3=C2CCc2ccccc23)cc1 (stereo not drawn) | 8 | 14 | 3.8* | 11% | . | 1.1
O=S(=O)(Nc1ccc(-c2nc3cccnc3s2)cc1)c1cccs1 | 5 | 14 | 2.1* | 10% | . | 1.3
CCOC(=O)c1[nH]c2ccc(OC)cc2c1NC(=O)CCN1CCC(C)CC1 | 0 | 1 | 2.5* | 1% | . | 1
CCN(CC)C(=O)CSc1nc2cc3c(cc2c(=O)n1Cc1ccc2c(c1)OCO2)OCO3 | 7 | 18 | 1.1 | 8% | i | 0.99
CCN(CCCNC(=O)C1CCCN(S(=O)(=O)c2cnc[nH]2)C1)c1ccccc1 (stereo not drawn) | 7 | 3 | 1 | 3% | i | 0.99
COc1ccc2cc3cc(C(=O)Nc4ccccc4N4CCN(C)CC4)oc3nc2c1 | 3 | 14 | 1.1 | 6% | i | 1.1
COc1ccccc1-c1cc(C(F)(F)F)nc(S(=O)(=O)CCCC(=O)N2CCCCC2C)n1 (stereo not drawn) | 5 | 12 | 3.4* | 9% | . | 1
Cn1nnnc1SCC(=O)Nc1c(Cl)cccc1Cl | 1 | 24 | 1 | 8% | i | 1
C=CCn1c2ccccc2c2nnc(SCCCn3c(=O)[nH]c4ccccc43)nc21 | 8 | 7 | 1 | 5% | i | 1.1
CCOC(=O)C1=C(CSc2n[nH]c(N)n2)NC(=O)NC1C (stereo not drawn) | 6 | 13 | 1.1 | 6% | i | 1
Cc1ccc(-c2cnc(-c3ccncc3)o2)cc1 | 4 | 11 | 2.2* | 8% | . | 1.1
C1CCC(c2nn3c(-c4n[nH]c5c4CCC5)nnc3s2)CC1 | 6 | 13 | 1.1 | 6% | i | 1
Cc1cccn2c(=O)c3cc(C(=O)N4CCN(C(=O)c5ccco5)CC4)n(C)c3nc12 | 0 | 7 | 5* | 4% | . | 1.1
CC1CN(C(=O)c2cnn3c(C(F)F)cc(-c4ccccc4)nc23)CC(C)O1 (stereo not drawn) | 5 | 9 | 1.8 | 5% | i | 1.1
SMILES | MK inhibit | PMK inhibit | Autofluor 339 | NADH coupling | DPM-DC inhibit | A340 absorber
COCc1cc(C)nc2sc(C(=O)Nc3nccs3)c(N)c12 | 2 | 0 | 2.2* | 1% | . | 1.1
C=CCn1c(N)c(C(=O)Nc2ccccc2)c2nc3ccccc3nc21 | 0 | 2 | 1.4 | 1% | i | 1.1
O=C(O)c1cc(-c2ccncc2)nc2ccc(S(=O)(=O)N3CCOCC3)cc12 | 0 | 8 | 1.1 | 3% | i | 1.1
Cc1cc2c(c(=O)n1C)C(Cc1ccccc1)C(C#N)=C(N)O2 (stereo not drawn) | 4 | 5 | 1.4 | 3% | i | 1
CC(C)CC(=O)N1CCN(Cc2cccc(F)c2)CC1 | 59* | 14 | 1.1 | 24% | i | 1.1
CCOC(=O)COc1ccc(-c2nnc(-c3ccccc3)o2)cc1 | 8 | 8 | 1.2 | 5% | i | 0.99
CCCc1cc(Nc2c(C)n(C)n(-c3ccccc3)c2=O)n2c(nc3ccccc32)c1C#N | 9 | 0 | 1.2 | 3% | i | 1
CC(=O)N(Cc1cccnc1)Cc1cc2ccccc2[nH]c1=O | 4 | 13 | 1.4 | 6% | i | 1.1
O=C1Nc2ccc(NS(=O)(=O)c3cccs3)c3cccc1c23 | 2 | 8 | 1.1 | 3% | i | 1
CC(CC(=O)O)NCC1COc2ccccc2O1 (stereo not drawn) | 6 | 26* | 1.1 | 11% | i | 1
CCOCCOC(=O)C1=C(C)NC2=C(C(=O)CC(c3cccs3)C2)C1c1ccsc1 (stereo not drawn) | 4 | 0 | 2.1* | 2% | . | 1.1
COCC(=O)N(Cc1cc2cc(OC)ccc2[nH]c1=O)c1ccccc1 | 8 | 0 | 2.7* | 3% | i | 1
Cc1nc2sc3c(NCc4ccco4)ncnc3c2c2c1COC(C)(C)C2 | 1 | 9 | 1.4 | 3% | i | 1.1
COc1ccc(NC(=O)c2cc(-c3ccccc3OC)on2)cc1 | 48* | 11 | 1.1 | 20% | i | 1
CCc1ccc(CCC(=O)Nc2ccc(C)c(C)c2)o1 | 10 | 10 | 1.1 | 5% | + | 0.98
COc1ccccc1-c1nc(C#N)c(N2CCC(Cc3ccccc3)CC2)o1 | 12 | 11 | 3.9* | 12% | . | 1
O=C(O)c1cc2n(n1)C(C(F)(F)F)CC(c1ccco1)N2 (stereo not drawn) | 3 | 2 | 1.1 | 2% | i | 1.1
Cc1sc2c(c1C)c(=O)n(-c1ccccc1)c1nnc(C)n21 | 0 | 0 | 1.1 | 0% | i | 1.1
CCCn1c(Nc2nc3ccccc3n2C)nc2ccccc21 | 5 | 4 | 2.1* | 4% | i | 1.2
CC(=O)N1CCc2cc(S(=O)(=O)NCCN3CCC(C)CC3)ccc21 | 0 | 12 | 1.1 | 4% | i | 1.1
COc1cc2c(cc1OC)CN(Cc1ccc(OC)c(C)c1OC)CC2 | 46* | 0 | 1.1 | 15% | i | 1.1
COc1ccc(-c2ncc3ccccn23)cc1 | 12 | 11 | 3.2* | 12% | . | 1.1
O=C(CN1CCOc2ccccc21)N1CCCC1 | 6 | 2 | 1.1 | 4% | i | 1
CCOc1ccc2nc3ccc4[nH]onc4c3c2c1 | 2 | 0 | 2.3* | 1% | . | 1
CCOc1cc(NC(=O)c2ccco2)c(OCC)cc1NC(=O)CCc1ccc(OC)cc1 | 0 | 16 | 2.1* | 4% | +[fluoresces] | 1
CCOC(=O)C1CCN(c2cc(C)nc3cc(-c4cccc(F)c4)nn23)CC1 | 4 | 18 | 2.6* | 5% | . | 0.98
NC(=O)c1ccsc1NC(=O)c1nc(-c2ccccc2)n(-c2ccccc2)n1 | 4 | 11 | 1.5 | 17% | + | 1
